Values joined by “and” are separate entries in the source; they are usually repeats but may differ in a detail not shown here. Equal entries are not always repeated. Out of some 5,500 compounds screened, about 2,000 (36%) were called active. About 18% were inconclusive and are not listed. Rule as the data show it: active = normalized growth mostly below about 0.91 (no sharp cut-off); inconclusive = no clear call, values can overlap the other calls; inactive = mostly above about 0.92. The list shows a part of the results.
Assay: chemical genetic growth profiling, strain panel (AID 1159580);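 also: tested at 20 µM; growth read once vehicle control cultures reached saturation at 30 °C; 1 = growth at the plate median or of vehicle wells; lower values mean less growth of the strain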
Details: growth OD

Measured: normalized growth

CN1C(C)(C)CCCC1(C)C
inactive: S. cerevisiae deletion strains, locus YAL013W, strain DEP1, hits give low values 1.02 and 1.01 | S. cerevisiae deletion strains, locus YAL040C, strain CLN3, hits give low values 1.07 | S. cerevisiae deletion strains, locus YBR021W, strain FUR4, hits give low values 1.01 | S. cerevisiae deletion strains, locus YBR229C, strain ROT2, hits give low values 1.02 | S. cerevisiae deletion strains, locus YCL029C, strain bik1, hits give low values 0.988 | S. cerevisiae deletion strains, locus YCL061C, strain MRC1 (second series), hits give low values 0.994 | S. cerevisiae deletion strains, locus YDL035C, strain GPR1, hits give low values 1.02 | S. cerevisiae deletion strains, locus YDL074C, strain BRE1, hits give low values 1.06 | S. cerevisiae deletion strains, locus YDL101C, strain DUN1, hits give low values 1.02 | S. cerevisiae deletion strains, locus YDL134C, strain PPH21, hits give low values 1.02 | S. cerevisiae deletion strains, locus YDL185W, strain tfp1, hits give low values 0.993 | S. cerevisiae deletion strains, locus YDL192W, strain arf1, hits give low values 0.978 | S. cerevisiae deletion strains, locus YDR101C, strain arx1, hits give low values 0.969 | S. cerevisiae deletion strains, locus YDR150W, strain NUM1, hits give low values 1.02 and 1 | S. cerevisiae deletion strains, locus YDR162C, strain NBP2, hits give low values 1.04 | S. cerevisiae deletion strains, locus YDR318W, strain mcm21, hits give low values 0.99 | S. cerevisiae deletion strains, locus YDR363W, strain ESC2, hits give low values 0.997 | S. cerevisiae deletion strains, locus YDR388W, hits give low values 0.998 | S. cerevisiae deletion strains, locus YDR502C, strain sam2, hits give low values 1.02 | S. cerevisiae deletion strains, locus YEL061C, strain CIN8, hits give low values 1.02 | S. cerevisiae deletion strains, locus YER002W, strain NOP16, hits give low values 1.02 | S. cerevisiae deletion strains, locus YER110C, hits give low values 0.992 | S. cerevisiae deletion strains, locus YER155C, strain BEM2, hits give low values 1.02 | S. cerevisiae deletion strains, locus YER167W, strain BCK2, hits give low values 1.02 | S. cerevisiae deletion strains, locus YGL078C, strain dbp3, hits give low values 1.01 | S. cerevisiae deletion strains, locus YGL086W, strain mad1, hits give low values 0.996 | S. cerevisiae deletion strains, locus YGL248W, strain PDE1, hits give low values 1.03 | S. cerevisiae deletion strains, locus YGR078C, strain PAC10, hits give low values 1.04 | S. cerevisiae deletion strains, locus YGR135W, strain pre9, hits give low values 1.01 | S. cerevisiae deletion strains, locus YGR229C, strain SMI1, hits give low values 1.03 and 0.995 | S. cerevisiae deletion strains, locus YGR252W, strain gcn5, hits give low values 0.907 | S. cerevisiae deletion strains, locus YHR030C, strain SLT2, hits give low values 1.01 | S. cerevisiae deletion strains, locus YHR079C, strain IRE1 (second series), hits give low values 0.988 | S. cerevisiae deletion strains, locus YHR094C, strain hxt1, hits give low values 1 | S. cerevisiae deletion strains, locus YHR129C, strain ARP1, hits give low values 1.01 | S. cerevisiae deletion strains, locus YHR200W, strain rpn10, hits give low values 0.997 | S. cerevisiae deletion strains, locus YIL066C, strain RNR3, hits give low values 1.03 | S. cerevisiae deletion strains, locus YIL073C, strain SPO22, hits give low values 0.991 | S. cerevisiae deletion strains, locus YIL125W, strain kgd1, hits give low values 1.01 | S. cerevisiae deletion strains, locus YIR030C, strain dcg1, hits give low values 0.999 | S. cerevisiae deletion strains, locus YJL095W, strain BCK1, hits give low values 1.03 | S. cerevisiae deletion strains, locus YJL134W, strain LCB3, hits give low values 1.01 | S. cerevisiae deletion strains, locus YJL168C, strain set2, hits give low values 0.993 | S. cerevisiae deletion strains, locus YJL187C, strain SWE1 (second series), hits give low values 1.04 | S. cerevisiae deletion strains, locus YJR043C, strain POL32, hits give low values 1 | S. cerevisiae deletion strains, locus YJR075W, strain HOC1, hits give low values 1.02 | S. cerevisiae deletion strains, locus YKL009W, strain mrt4, hits give low values 0.962 | S. cerevisiae deletion strains, locus YKL068W, hits give low values 1 | S. cerevisiae deletion strains, locus YKL085W, strain MDH1 (second series), hits give low values 1.01 | S. cerevisiae deletion strains, locus YKL085W, strain MDH1, hits give low values 1.01 | S. cerevisiae deletion strains, locus YKL190W, strain CNB1, hits give low values 1.01 | S. cerevisiae deletion strains, locus YKR001C, strain vps1, hits give low values 0.994 | S. cerevisiae deletion strains, locus YLR039C, strain RIC1, hits give low values 1.03 | S. cerevisiae deletion strains, locus YLR058C, strain SHM2, hits give low values 1.02 | S. cerevisiae deletion strains, locus YLR102C, strain apc9, hits give low values 0.998 | S. cerevisiae deletion strains, locus YLR262C, strain YPT6, hits give low values 1.02 | S. cerevisiae deletion strains, locus YLR268W, strain sec22, hits give low values 1.01 | S. cerevisiae deletion strains, locus YLR330W, strain CHS5, hits give low values 1.01 | S. cerevisiae deletion strains, locus YLR342W, strain FKS1 (second series), hits give low values 0.996 | S. cerevisiae deletion strains, locus YLR371W, strain rom2, hits give low values 0.984 | S. cerevisiae deletion strains, locus YLR418C, strain cdc73, hits give low values 1 | S. cerevisiae deletion strains, locus YML016C, strain PPZ1, hits give low values 1.02 | S. cerevisiae deletion strains, locus YML032C, strain rad52, hits give low values 0.995 | S. cerevisiae deletion strains, locus YML124C, strain tub3, hits give low values 1 | S. cerevisiae deletion strains, locus YMR078C, strain ctf18, hits give low values 0.999 | S. cerevisiae deletion strains, locus YMR223W, strain ubp8, hits give low values 0.983 | S. cerevisiae deletion strains, locus YMR263W, strain SAP30, hits give low values 1.03 | S. cerevisiae deletion strains, locus YMR307W, strain GAS1, hits give low values 1.04 | S. cerevisiae deletion strains, locus YNL067W, strain RPL9B, hits give low values 1.03 | S. cerevisiae deletion strains, locus YNL128W, strain TEP1, hits give low values 1.03 | S. cerevisiae deletion strains, locus YNL153C, strain GIM3, hits give low values 1.04 and 1.01 | S. cerevisiae deletion strains, locus YNL175C, strain NOP13, hits give low values 1 | S. cerevisiae deletion strains, locus YNL197C, strain WHI3, hits give low values 1 | S. cerevisiae deletion strains, locus YNL224C, strain SQS1, hits give low values 1.01 | S. cerevisiae deletion strains, locus YNL233W, strain BNI4, hits give low values 1.04 | S. cerevisiae deletion strains, locus YNL250W, strain rad50, hits give low values 1 | S. cerevisiae deletion strains, locus YNL271C, strain bni1, hits give low values 0.99 | S. cerevisiae deletion strains, locus YNL298W, strain CLA4, hits give low values 0.996 | S. cerevisiae deletion strains, locus YNL307C, strain MCK1, hits give low values 0.993 | S. cerevisiae deletion strains, locus YNL322C, strain KRE1, hits give low values 1.02 | S. cerevisiae deletion strains, locus YNR052C, strain pop2, hits give low values 0.982 | S. cerevisiae deletion strains, locus YOL006C, strain TOP1, hits give low values 1.06 | S. cerevisiae deletion strains, locus YOL012C, strain htz1 1.39 | S. cerevisiae deletion strains, locus YOL147C, strain pex11, hits give low values 0.996 | S. cerevisiae deletion strains, locus YOR061W, strain CKA2, hits give low values 1.01 | S. cerevisiae deletion strains, locus YOR069W, strain VPS5, hits give low values 1.01 | S. cerevisiae deletion strains, locus YOR083W, strain WHI5 (second series), hits give low values 1.02 | S. cerevisiae deletion strains, locus YOR136W, strain idh2, hits give low values 0.987 | S. cerevisiae deletion strains, locus YOR144C, strain elg1, hits give low values 0.99 | S. cerevisiae deletion strains, locus YOR184W, strain ser1, hits give low values 0.962 | S. cerevisiae deletion strains, locus YOR316C, strain cot1, hits give low values 1 | S. cerevisiae deletion strains, locus YPL055C, strain LGE1, hits give low values 1.05 and 1.01 | S. cerevisiae deletion strains, locus YPL241C, strain CIN2, hits give low values 1.02 | S. cerevisiae deletion strains, locus YPR119W, strain clb2, hits give low values 1.01 | S. cerevisiae deletion strains, locus YPR141C, strain kar3, hits give low values 0.994 | S. cerevisiae deletion strains, locus YPR163C, strain tif3, hits give low values 0.998 | S. cerevisiae deletion strains, locus YPR167C, strain met16, hits give low values 0.998 | S. cerevisiae deletion strains, strain wtn01, hits give low values 1.02 | S. cerevisiae strains, strain wild type, hits give low values 1.02
